Data as given in PubChem BioAssay (NCATS).
Inconclusive results are not listed. Calls of active or inactive are those of the source. Unless noted, the call rests on the fitted dose curve; in most records, active means well fitted curve in the direction sought with a large enough effect; inconclusive means small, poorly fitted or top-dose-only effect, or another doubt; inactive means no such curve, though single readings can be large; an effect the other way counts as inactive or inconclusive.

What was measured:
[1] = NS1 protein of Zika virus - qHTS assay to identify small molecule inhibitors in human HEK 293 cells (AID 1347053); further: nearly all actives have a fitted effect of over 55% in size; further: potency means the concentration at half of the fitted maximal effect
In short: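 Readout was TR-FRET using paired anti-NS1 antibodies after 24 h infection of HEK 293 cells with ZIKV MR766 (MOI = 0.5). Compound preceded virus by 1 h; reduced signal reflects lower NS1 expression.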

[2] = biological target: T1, Tyrosine-protein phosphatase non-receptor type substrate 1 (Homo sapiens) + Leukocyte surface antigen CD47 (Homo sapiens) (UniProt P78324+Q08722); test: CD47-SIRPalpha protein protein interaction - LANCE assay qHTS validation (AID 1347057; active means well fitted curve in the direction sought with a large enough effect in the signal ratio, with a control signal flat, not every such curve was filed as active; the % refers to the signal ratio; further: series mostly up to about 38 µM)
In short: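 Inhibition of soluble CD47/SIRPalpha ectodomain association by titrated compounds, measured as 665/615 nm time-resolved FRET ratio after sequential 30 min room-temperature incubations.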

[3] = biological target: T1, Tyrosine-protein phosphatase non-receptor type substrate 1 (Homo sapiens) + Leukocyte surface antigen CD47 (Homo sapiens); test: CD47-SIRPalpha protein protein interaction - Alpha assay qHTS validation (AID 1347059);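 further: bead proximity luminescence from CD47 binding SIRPalpha after compound preincubation with SIRPalpha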
In short: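 AlphaScreen signal between CD47-His (12.5 nM) and biotin-SIRPalpha (25 nM) soluble extracellular domains, bead-captured via Ni-NTA and streptavidin. Compounds, in 7-point titrations, met SIRPalpha 30 min before CD47; PBS pH 7.4 with 0.05% IGEPAL.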

[4] = qHTS of pediatric cancer cell lines to identify multiple opportunities for drug repurposing: Primary screen for TC32 cells (AID 1347089); further: nearly all actives have a fitted effect of over 60% in size; further: potency means the concentration at half of the fitted maximal effect
In short: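 Luminescent CellTiter-Glo read-out of metabolically active TC32 cells after 48 h compound exposure. Primary: MIPE 11-point, 0.78 nM–46 µM; NPC 8-point, 0.59 nM–46 µM. Confirmatory: 11-point dilutions.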

[5] = qHTS of pediatric cancer cell lines to identify multiple opportunities for drug repurposing: Primary screen for DAOY cells (AID 1347090); further: nearly all actives have a fitted effect of over 55% in size; further: potency means the concentration at half of the fitted maximal effect
In short: (§1)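 Cell viability, CellTiter-Glo luminescence; 500-1,000 cells/well, 8- or 11-point titration, 48 h compound exposure at 37 degrees C, 5% CO2. Controls: DMSO neutral, bortezomib 2.3 µM final as positive.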

[6] = qHTS of pediatric cancer cell lines to identify multiple opportunities for drug repurposing: Primary screen for A673 cells (AID 1347092); further: nearly all actives have a fitted effect of over 45% in size; further: potency means the concentration at half of the fitted maximal effect
In short: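 A673 cells (500-1,000 cells/well in growth media) were pre-incubated 5 h at 37 degrees C, then exposed to compounds for 48 h. Viability was read as CellTiter-Glo luminescence; concentration-response curves came directly from the primary screen.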

[7] = qHTS of pediatric cancer cell lines to identify multiple opportunities for drug repurposing: Primary screen for SK-N-MC cells (AID 1347093); further: potency means the concentration at half of the fitted maximal effect
In short: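 Metabolically active cells were quantified by ATP-dependent luminescence (CellTiter-Glo, 15 min at room temperature) following 48 h treatment. Cells had been plated at 500-1,000 per well and settled for 5 h beforehand.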

[8] = qHTS of pediatric cancer cell lines to identify multiple opportunities for drug repurposing: Primary screen for BT-37 cells (AID 1347094); further: potency means the concentration at half of the fitted maximal effect
In short: (§2)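 Cells seeded at 500-1,000 cells/well in growth media, rested 5 hours at 37 degrees C, 5% CO2, then dosed; MIPE compounds at 11-point (from 0.78 nM) and NPC at 8-point (from 0.59 nM) final concentrations. Viability by CellTiter-Glo luminescence after 48 hours.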

[9] = qHTS of pediatric cancer cell lines to identify multiple opportunities for drug repurposing: Primary screen for NB-EBc1 cells (AID 1347095); further: potency means the concentration at half of the fitted maximal effect
In short: as §2

[10] = qHTS of pediatric cancer cell lines to identify multiple opportunities for drug repurposing: Primary screen for U-2 OS cells (AID 1347096); further: nearly all actives have a fitted effect of over 50% in size; further: potency means the concentration at half of the fitted maximal effect
In short: (§3)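 Cells (500-1,000/well) rested 5 h, then received compounds for 48 h; metabolically active cells were measured by CellTiter-Glo luminescence. Final concentrations spanned up to 46 µM (MIPE, 11-point) or 0.59 nM-46 µM (NPC, 8-point) in primary screens, 11-point in follow-ups.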

[11] = qHTS of pediatric cancer cell lines to identify multiple opportunities for drug repurposing: Primary screen for Saos-2 cells (AID 1347097); further: nearly all actives have a fitted effect of over 40% in size; further: potency means the concentration at half of the fitted maximal effect
In short: as §2

[12] = qHTS of pediatric cancer cell lines to identify multiple opportunities for drug repurposing: Primary screen for SK-N-SH cells (AID 1347098); further: nearly all actives have a fitted effect of over 65% in size; further: potency means the concentration at half of the fitted maximal effect
In short: as §3

[13] = qHTS of pediatric cancer cell lines to identify multiple opportunities for drug repurposing: Primary screen for LAN-5 cells (AID 1347100); further: potency means the concentration at half of the fitted maximal effect
In short: as §3

[14] = qHTS of pediatric cancer cell lines to identify multiple opportunities for drug repurposing: Primary screen for BT-12 cells (AID 1347101); further: nearly all actives have a fitted effect of over 25% in size; further: potency means the concentration at half of the fitted maximal effect
In short: as §3

[15] = qHTS of pediatric cancer cell lines to identify multiple opportunities for drug repurposing: Primary screen for Rh18 cells (AID 1347102); further: nearly all actives have a fitted effect of over 65% in size; further: potency means the concentration at half of the fitted maximal effect
In short: as §3

[16] = qHTS of pediatric cancer cell lines to identify multiple opportunities for drug repurposing: Primary screen for OHS-50 cells (AID 1347103); further: nearly all actives have a fitted effect of over 40% in size; further: potency means the concentration at half of the fitted maximal effect
In short: as §3

[17] = qHTS of pediatric cancer cell lines to identify multiple opportunities for drug repurposing: Primary screen for RD cells (AID 1347104); further: nearly all actives have a fitted effect of over 55% in size; further: potency means the concentration at half of the fitted maximal effect
In short: as §2

[18] = qHTS of pediatric cancer cell lines to identify multiple opportunities for drug repurposing: Primary screen for MG 63 (6-TG R) cells (AID 1347105); further: nearly all actives have a fitted effect of over 50% in size; further: potency means the concentration at half of the fitted maximal effect
In short: as §2

[19] = qHTS of pediatric cancer cell lines to identify multiple opportunities for drug repurposing: Primary screen for NB1643 cells (AID 1347099); further: nearly all actives have a fitted effect of over 50% in size; further: potency means the concentration at half of the fitted maximal effect
In short: as §2

[20] = qHTS of pediatric cancer cell lines to identify multiple opportunities for drug repurposing: Primary screen for SJ-GBM2 cells (AID 1347091); further: potency means the concentration at half of the fitted maximal effect
In short: as §1

Measured: Potency

T1 sequence (P78324 whole entry, looked up, the tested form may be a part): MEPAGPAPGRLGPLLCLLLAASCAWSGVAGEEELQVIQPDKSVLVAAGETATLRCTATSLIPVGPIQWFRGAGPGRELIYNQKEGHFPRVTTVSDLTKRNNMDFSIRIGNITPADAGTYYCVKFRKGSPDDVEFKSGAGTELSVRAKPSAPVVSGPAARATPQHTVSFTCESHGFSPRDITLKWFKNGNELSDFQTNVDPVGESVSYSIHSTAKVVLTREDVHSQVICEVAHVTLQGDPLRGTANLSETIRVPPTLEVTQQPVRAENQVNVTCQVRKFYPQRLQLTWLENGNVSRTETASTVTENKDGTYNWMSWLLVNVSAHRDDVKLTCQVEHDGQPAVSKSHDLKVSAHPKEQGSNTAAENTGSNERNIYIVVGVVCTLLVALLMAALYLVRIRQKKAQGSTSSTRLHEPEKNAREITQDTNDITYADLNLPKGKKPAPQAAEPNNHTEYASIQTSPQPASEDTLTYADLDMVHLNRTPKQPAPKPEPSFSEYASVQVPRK
T1 sequence (Q08722 whole entry, looked up, the tested form may be a part): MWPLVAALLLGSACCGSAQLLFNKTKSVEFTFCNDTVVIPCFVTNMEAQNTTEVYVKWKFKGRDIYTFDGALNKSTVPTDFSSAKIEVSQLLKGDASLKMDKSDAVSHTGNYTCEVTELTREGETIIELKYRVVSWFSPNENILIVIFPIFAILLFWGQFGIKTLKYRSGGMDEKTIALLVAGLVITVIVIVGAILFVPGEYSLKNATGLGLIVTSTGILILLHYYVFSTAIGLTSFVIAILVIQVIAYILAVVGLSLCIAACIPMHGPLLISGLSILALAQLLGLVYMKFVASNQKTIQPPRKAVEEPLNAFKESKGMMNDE

NC(N)=Nc1nc(CSCC/C(N)=N/S(N)(=O)=O)cs1
not listed: [19] | [20]
inactive: all other assays above

CC1(C)CCC2=C(O1)c1ccccc1C(=O)C2=O
active: [7] 23.5 µM | [9] 18.7 µM | [11] 18.7 µM | [19] 23.5 µM | [14] 30.6 µM | [17] 33.2 µM
inactive: [1] | [2] | [3] | [4] | [10]

COc1ccccc1N1CCN(CCCNc2cc(=O)n(C)c(=O)n2C)CC1
not listed: [7] | [14] | [15] | [20]
inactive: all other assays above

O=c1cc(-c2ccc(O)cc2)oc2cc(O)cc(O)c12
inactive: [1] | [2] | [3] | [4]
active: [5] 14.8 µM | [20] 1.32 µM | [8] 3.06 µM | [9] 4.69 µM | [11] 14.8 µM | [19] 0.469 µM | [14] 3.43 µM | [15] 2.35 µM | [16] 3.06 µM | [17] 2.96 µM | [18] 18.7 µM

CC(=Cc1ccccc1)C=C1SC(=S)N(CC(=O)O)C1=O
active: [7] 13.2 µM | [12] 21.5 µM
not listed: [2] | [3] | [13] | [15] | [19]
inactive: all other assays above

CC(C)NCC(O)COc1cccc2[nH]ccc12 (stereo unspecified)
not listed: [7] | [11] | [18]
inactive: all other assays above

O=c1c(-c2ccc(O)cc2)coc2cc(O[C@@H]3O[C@H](CO)[C@H](O)[C@H](O)[C@H]3O)ccc12
not listed: [2] | [3]
inactive: all other assays above

O=C1NC(=O)C(c2ccccc2)(c2ccccc2)N1
not listed: [15] | [18]
inactive: all other assays above

CC(C)(C)c1ccc(C(O)CCCN2CCC(C(O)(c3ccccc3)c3ccccc3)CC2)cc1 (stereo unspecified)
not listed: [12] | [13] | [14] | [15] | [19]
inactive: all other assays above

CCCNC(=O)NS(=O)(=O)c1ccc(Cl)cc1
not listed: [7] | [13]
inactive: all other assays above

COc1cc2nc(-c3ccc(N4CCN(C)CC4)cc3)nc(NCCN3CCOCC3)c2cc1OC
active: [1] 0.332 µM | [4] 0.523 µM | [5] 0.0743 µM | [20] 0.148 µM | [6] 0.0235 µM | [7] 0.0372 µM | [8] 3.06 µM | [9] 1.48 µM | [10] 0.935 µM | [11] 0.296 µM | [12] 4.82 µM | [13] 0.0187 µM | [14] 0.153 µM | [15] 0.235 µM | [16] 0.0544 µM | [17] 0.0418 µM | [18] 1.48 µM

CC(C)C(=O)Oc1ccc(CO)cc1[C@H](CCN(C(C)C)C(C)C)c1ccccc1
not listed: [2] | [3] | [13] | [16] | [18] | [19]
inactive: all other assays above

COc1ccc(-n2c(C)c([N+](=O)[O-])c3ccc(O)cc32)cc1
active: [6] 7.43 µM | [7] 1.18 µM | [12] 19.2 µM
not listed: [2] | [3] | [8] | [14] | [17] | [18] | [19]
inactive: all other assays above

COc1cc2ncnc(-n3nc(-c4ccccn4)nc3N)c2cc1OC
active: [5] 18.7 µM | [20] 14.8 µM | [7] 4.69 µM | [9] 14.8 µM | [11] 4.69 µM | [19] 4.69 µM | [16] 2.17 µM
inactive: [1] | [4] | [10] | [18]
